Bioassay records as filed in PubChem.
aSyn UTR act = Activators via SNCA 5'UTR binding, MLPCN | alpha-synuclein 5'UTR reporter, activators screen | activity score, % (tested at 7.5 µM), hits read low | 300,000 compounds, 7.1% hits; in the data active means activity score below about -60%
Each line names hits and unclear results; the compound was inactive in the other large screens. A selection follows.

c1cncc(-c2nc(NCCCn3ccnc3)c3ccccc3n2)c1	aSyn UTR act -66
Cc1cc(Nc2nc3ccccc3nc2Cl)n(-c2ccccc2)n1	aSyn UTR act -88
COc1cccc2sc(Nc3nc(-c4ccncc4)cs3)nc12	none
Cc1cccc(N2CSC3=C(C#N)C(c4ccc(C)o4)CC(=O)N3C2)c1 (stereo unspecified)	aSyn UTR act -86
CCCCNC(=O)C1CC(c2cccc(F)c2)=NO1 (stereo unspecified)	aSyn UTR act -94
CC1=NN(c2ccc(C(=O)O)cc2)C(=O)/C1=C/c1ccc(-c2ccccc2F)o1	aSyn UTR act -88
C/C(=N\NC(=O)c1ccncc1)c1ccc(NC(=O)c2ccc(Cl)cc2)cc1	aSyn UTR act -116
CSc1ccccc1C(=O)NCCSc1ccccc1	aSyn UTR act -66
CCCS(=O)(=O)NCc1cn2c(C)csc2n1	aSyn UTR act -112.3
COc1ccc(C(CC(=O)Nc2ccccn2)N2Cc3ccccc3C2=O)cc1 (stereo unspecified)	aSyn UTR act -113.4
Cc1cc(C)c(S(C)(=O)=O)c(S(=O)(=O)c2ccc(Cl)cc2)n1	aSyn UTR act -86.9
O=[N+]([O-])c1ccccc1OCCCOc1cccc2cccnc12	aSyn UTR act -96
Cc1cccnc1NC(=S)NC(=O)/C=C/c1ccco1	aSyn UTR act -89
c1ccc(-n2nnnc2Oc2ccc(-c3nnco3)cc2)cc1	aSyn UTR act -62
Nc1nc(CSc2ccccc2)nc(N2CCCCC2)n1	aSyn UTR act -129
COc1ccc(C(=O)N/N=C(/C)c2cccc(NC(=O)c3ccccc3F)c2)cc1	aSyn UTR act -79
C/C(=N\NC(=O)c1ccc(Br)cc1)c1ccccc1	aSyn UTR act -158.0
O=C(N/N=C/c1cc(Br)c(Br)o1)c1ccc2c(c1)OCCO2	aSyn UTR act -135
Cc1ccc(CNC(=O)c2ccc3c(=O)c(O)c(-c4ccc(C)cc4)[nH]c3c2)cc1	none
CC(=O)c1ccc(NC(=O)COc2ccccc2C(=O)Nc2ccccc2)cc1	aSyn UTR act -78.0
Nc1ccn([C@@H]2O[C@H](CO)[C@@H](O)C2O)c(=O)n1 (stereo partly specified)	none
c1ccc2sc(NCC3CCCO3)nc2c1 (stereo unspecified)	aSyn UTR act -151
Brc1ccc(-c2nc(-c3ccccn3)no2)o1	none
Cc1[nH]n(C2=NCCS2)c(=O)c1N=Nc1cccc(C(F)(F)F)c1	none
NC(=O)c1sc2nc(-c3cccnc3)ccc2c1N	aSyn UTR act -101.5
O=c1nc2c(O)cccn2c2c1c(=O)[nH]c1ccccc12	aSyn UTR act -66.2
C(=N/Nc1nc(-c2ccccc2)cc(-c2ccccc2)n1)/c1cccnc1	aSyn UTR act -121
Cc1ccccc1OCc1nc2ccccc2c(=O)n1/N=C/c1ccco1	aSyn UTR act -66
O=C(Nc1ccccc1)Nc1nnc(-c2cccs2)s1	aSyn UTR act -182
CCc1nnc(NC(=O)CSc2ccc(-c3ccc(C)cc3)nn2)s1	aSyn UTR act -70
O=C(N/N=C/c1ccc2cccnc2c1)c1nc2ccccc2c(=O)[nH]1	aSyn UTR act -83
O=C1CC(c2ccccc2)=NN1c1nc(-c2ccccc2)cs1	aSyn UTR act -150
CCn1nnc(NC(=O)c2cc3ccccc3o2)n1	aSyn UTR act -168.0
O=[n+]1c2c(n([O-])c3cc(F)c(N4CCCC4)cc31)CCCC2	aSyn UTR act -77.0
Fc1ccccc1/C=N/Nc1ccc(Cl)nn1	aSyn UTR act -110
CCC(C)NC(=O)/C=C1\Sc2ccccc2NC1=O (stereo unspecified)	aSyn UTR act -74.5
Cc1ccnc(NC(=O)COc2ccc3c(c2)CCC3)c1	aSyn UTR act -90
c1ccc(-c2nc3c([nH]2)CCc2nonc2-3)cc1	aSyn UTR act -66
Cc1ccc(OCCn2cnc3ccccc3c2=O)c([N+](=O)[O-])c1	aSyn UTR act -157
CC(=O)c1cc2c(=O)c3ccccc3oc2nc1C	aSyn UTR act -116
Cc1nc(C)c(-c2ccc(SCc3ccccc3C)nn2)s1	aSyn UTR act -97
CC(C)(C)C(=O)Nc1nc(-c2ccccc2)ns1	aSyn UTR act -146
O=C(Nc1ccc(Cl)c(Cl)c1)N1CCCCCC1	aSyn UTR act -140.2
Cc1ccc(C(=O)NCC(=O)Nc2cc(C)ccn2)cc1	aSyn UTR act -66
Cc1nnc(NC(=O)c2oc3ccccc3c2C)s1	aSyn UTR act -83
Cc1cc(C)nc(NC(=O)/C=C/c2ccccc2Cl)n1	aSyn UTR act -161
O=C(Nc1ccc(-c2cn3ccsc3n2)cc1)C1CCCC1	aSyn UTR act -95.1
O=C(c1cc(-c2cccc(Cl)c2)on1)N1CCCC1	aSyn UTR act -182
Oc1ccc(Nc2nc(N3CCCC3)c3ccccc3n2)cc1	aSyn UTR act -579
Nc1ccc(C(=O)N/N=C2\CCCc3c2[nH]c2ccccc32)cc1	aSyn UTR act -73.5
Cc1ccc2nc(N(CCN3CCOCC3)C(=O)CCS(=O)(=O)c3ccccc3)sc2c1	aSyn UTR act -93
S=c1[nH]nc(-c2ccncc2)n1/N=C/C(Cl)=C\c1ccccc1	aSyn UTR act -221
CC(/C=N/NC(=O)c1nn(C)c(C)c1Br)=C\c1ccccc1	aSyn UTR act -122
COc1cccc(NC(=O)c2cccs2)c1	aSyn UTR act -155
Cc1cc(C(=O)COC(=O)c2ccc(N)c([N+](=O)[O-])c2)c(C)n1Cc1ccc2c(c1)OCO2	aSyn UTR act -164.0
COc1ccccc1CNC(=O)CSc1ccccc1	aSyn UTR act -100
Nc1ccc(C(=O)N/N=C/c2cn(Cc3cccc(F)c3)c3ccccc23)cc1	none
Fc1cccc(Cl)c1Cc1noc(/C=C/c2ccccc2)n1	aSyn UTR act -209.3
c1ccc(CCNc2nc(-c3cccnc3)cs2)cc1	aSyn UTR act -129.3
Cc1cc(N)n2ncc(-c3ccc(F)cc3)c2n1	aSyn UTR act -104
COc1ccc(NC(=S)NNc2ccc(C(=O)O)cc2)cc1	aSyn UTR act -107
Cc1c(C(=O)N/N=C/c2ccc(Cl)cc2)[nH]c2ccc(Cl)cc12	aSyn UTR act -122
COC(=O)c1ccc(N2CCN(C)CC2)c(NC(=O)COc2ccc(OC)cc2)c1	aSyn UTR act -67.9
c1ccc(-c2noc(CN3CCOCC3)n2)cc1	aSyn UTR act -63
Cc1ccc(-c2noc(CN3CCCCC3)n2)cc1	aSyn UTR act -126
Cn1ncc2c(Nc3ccc4ccccc4c3)ncnc21	aSyn UTR act -164
COc1ccc(CCn2c(=N)c(C(=O)N3CCN(C)CC3)cc3c(=O)n4ccccc4nc32)cc1	aSyn UTR act -65
Cc1cccc(C(=O)N2CCCC(c3nc(-c4ccc(C)o4)no3)C2)c1 (stereo unspecified)	aSyn UTR act -145
Cc1cccc(Nc2ncnc3ccccc23)c1	aSyn UTR act -98
COc1ccc(NC(=O)Nc2nnc(-c3cccs3)s2)cc1	aSyn UTR act -113
CCOCCCNC(=O)c1cc2c(-c3ccc(Cl)cc3)nn(C)c2s1	aSyn UTR act -62
Cc1ccc(CC(=O)NCc2ccc(Cl)cc2)cc1	aSyn UTR act -76
